FUS yeast rescue – FUS proteinopathy suppression in yeast | AID 1347120 | actives 0.24% (n = 390,000) | S. cerevisiae FUS-expressing, growth rescue, OD600, 24 h | Potency, µM (highest dose often 76.6 µM), actives largely listed as activators;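 also: potency is read from the fitted curve at half-maximal effect; plate controls were DMSO vehicle for no effect and reference control for full effect; nearly all actives have a fitted effect of over 55% in size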
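S. cerevisiae expressing FUS from galactose induction served as the toxicity model. Growth after 24hr at 30C, read as absorbance at 600 nm, indicates suppression of toxicity; compounds dosed at several concentrations.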
TDP-43 yeast inh – TDP-43 toxicity inhibition in yeast; AID 652104; Potency, µM (series often up to 46.1 µM), inactives show at the top dose growth rescue (activation), most hits filed as activators; TDP-43 expressing yeast growth rescue, BacTiter-Glo, 24 h; actives 1.8% (n = 410,000); also: potency is read from the fitted curve at half-maximal effect; % of control where 0% means no effect; nearly all actives have a fitted effect of over 50% in size
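In this qHTS, compounds that restore growth of yeast expressing TDP-43 appear as activators. Cells (OD600=0.02, galactose medium, raffinose-pregrown) are incubated with compound 24 hr at 30 deg C and growth is quantified by BacTiter-Glo.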
MmCpn inh – inhibitors of Methanococcus maripaludis chaperonin TRiC (MmCpn); purified Mm-Cpn ATPase, ADP Transcreener TR-FRET; actives 0.031% (n = 330,000); AID 504842; Potency, µM (doses to about 76.9 µM), for inactives: at the top dose activity, negative = inhibition, hits mostly inhibitors; also: potency is read from the fitted curve at half-maximal effect; % is scaled to controls: 0 for no effect and ±100 for the full control effect; nearly all actives have a fitted effect of over 80% in size
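ATPase read-out: TR-FRET ADP immunoassay (anti-ADP Eu cryptate vs ADP-d2), ex 320 nm, em 590/665 nm; signal drops as ADP forms. Enzyme 25 nM, ATP 10 uM, 30 min at 37°C after 10 min compound preincubation.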
Abeta yeast res – restores growth of yeast expressing A-beta42 peptide | AID 1347071 | Potency, µM (highest dose often 46.1 µM), hits mostly activators | yeast expressing A-beta42, growth rescue, OD600, 48 h; response scale: 0% DMSO, 100% iron-clioquinol control | actives 0.063% (n = 410,000); also: potency is read from the fitted curve at half-maximal effect; nearly all actives have a fitted effect of over 55% in size
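Growth rescue measured by 600 nm absorbance after 48 h yeast culture at 30 C with compound. Values normalized between DMSO and an equimolar ferric chloride plus clioquinol control.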
aSyn yeast inh – alpha-synuclein toxicity inhibition in yeast. Potency, µM (top dose mostly 46.1 µM), for the others: at the highest dose growth rescue (activation), most hits filed as activators. AID 652106. actives 0.14% (n = 370,000). Yeast expressing alpha-synuclein, growth rescue, BacTiter-Glo, 24 h; also: potency is read from the fitted curve at half-maximal effect; % of control where 0% means no effect; nearly all actives have a fitted effect of over 65% in size
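Screening used galactose-induced yeast with toxic alpha-synuclein levels, exposed to compound for 24 hr at 30 deg C. Cell growth, read with BacTiter-Glo luminescence, gave the measured signal.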
CCT modulator – changes cytosolic chaperonin activity; purified chaperonin ATPase assay, HTRF ADP detection, 30 min; activity change, % (no concentration beside the values), hits read low; actives 0.3% (n = 360,000); AID 651819; in the data active = activity change below about -30%; also: % is scaled to controls: 0 for no effect and ±100 for the full control effect
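We incubate TRiC, 40 or 20 nM final, with library compounds at 76 uM and 10 uM ATP for 30 min at 37 °C. ADP formed is detected with Transcreener HTRF reagents after 30 min at room temperature.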
* hit, by the source's call; i = inactive; u = inconclusive; x = not tested or not shown; [ ] = another dose, or the depositor's remark. The list is not random: actives were taken first. Their share in the collection is about 2.3%. Unless noted, calls follow the shape of the dose curve; as a rule, active = well fitted curve in the direction sought with a large enough effect; inconclusive = small, poorly fitted or top-dose-only effect, or another doubt; inactive = no such curve, though single readings can be large; an effect the other way counts as inactive or inconclusive.

SMILES	FUS yeast rescue	TDP-43 yeast inh	MmCpn inh	Abeta yeast res	aSyn yeast inh	CCT modulator
CCN1CCN(C(=S)c2ccc(SC)cc2)CC1	i	-22%	-2%	i	-10%	-2
Cc1c(C(=O)N2CCN(c3cccc(Cl)c3)CC2)cccc1[N+](=O)[O-]	i	22µM*	-1%	u	23%	2
COc1ccc(Cl)cc1NC(=O)CN(C)CC(=O)Nc1ccc(C)cc1Br	i	18µM*	-2%	i	3%	3
O=C(CC1C(=O)OCCN1Cc1ccccc1)Nc1cccc(C(F)(F)F)c1 (stereo not given)	i	18µM*	x	i	x	x
O=C(C1COc2ccccc2O1)N1CCN(c2ccccc2)CC1 (stereo not given)	i	25µM*	2%	u	1%	-1
O=[N+]([O-])c1ccc(-c2nc(-c3cccs3)c(-c3cccs3)[nH]2)cc1	i	3.2µM*	-8%	i	-12%	-1
C=C1CC2(OC1=O)c1ccccc1CCc1ccccc12	x	1.8µM*	x	i	7%	-5
Cc1ccc(C2CC2C(=O)NNC(=S)Nc2cccc(Cl)c2)cc1 (stereo not given)	u	14µM*	-3%	i	-2%	0
Cc1ccc(NC(=O)COc2ccc(Cl)cc2Cl)cc1S(=O)(=O)N1CCOCC1	i	14µM*	-5%	i	8%	-2
COc1ccc2c(c1)-c1ccccc1S(=O)(=O)N2C	i	11µM*	-3%	i	-6%	0
CCCCn1c(-c2csc3ccccc23)n[nH]c1=S	x	u	-3%	i	6%	-3
CC(C)(C)NC(=S)NC(=O)C12CCC3CC(CC(C3)C1)C2	i	0%	1%	6.3µM*	-7%	-4
COc1ccc(CNc2nc(S(=O)(=O)c3ccccc3)c(Cl)s2)cc1OC	i	1%	-11%	i	1%	-2
Nc1nc(Cl)cc(N2CCCC2)n1	i	18%	1%	i	3%	1
CCCNC(=O)C(Cc1ccccc1F)NC(=O)c1ccc(C#N)cc1 (stereo not given)	i	-15%	-1%	i	-5%	-1
O=C(Nc1ccc2c(c1)OCO2)N1CCN(Cc2ccco2)CC1	i	-12%	1%	i	-4%	-3
CSc1nc(-c2ccccc2)nn1S(=O)(=O)c1ccc(Cl)cc1	i	-16%	-1%	i	12%	-1
FC(F)(F)c1ccc(Cn2ccc3ccc(-c4ccc5ccn(Cc6ccc(C(F)(F)F)cc6)c5c4)cc32)cc1	i	x	x	x	x	x
Brc1ccc(-c2csc(N3CCC(c4nn[nH]n4)CC3)n2)cc1	i	x	x	x	x	x
C[C@H]1[C@H](NC(=O)c2ccc(Cl)cc2)CC[C@@]23CCCN2C(=O)CCC[C@@H]13	i	x	x	x	x	x
O=S(=O)(c1ccccc1Cl)N1CCCC1c1nc(-c2ccccc2Cl)no1 (stereo not given)	i	14µM*	-1%	i	16%	-1
Cc1ccc(S(=O)(=O)NC(=O)c2cc(C)n(-c3ccc(N(C)C)cc3)c2C)cc1	u	35µM*	1%	i	-16%	-1
COc1cc(CCC(=O)NCc2ccc(F)cc2)cc(OC)c1OC	i	-18%	0%	i	-6%	-1
CC1CCN(C(=O)C2CCN(S(=O)(=O)c3cc(Cl)ccc3Cl)CC2)CC1	i	13µM*	0%	u	3%	0
CCOC(=O)C(Cc1ccccc1)CP(=O)(OC)[C@@H](C)NC(=O)OCc1ccccc1 (stereo not given in full)	i	x	x	x	x	x
SMILES	FUS yeast rescue	TDP-43 yeast inh	MmCpn inh	Abeta yeast res	aSyn yeast inh	CCT modulator
CC(=O)c1cc(-c2ccccc2)n(CC(=O)NCc2ccc(F)cc2)c1C	i	x	x	x	x	x
COc1ccccc1N1CCN(c2ncnc3c2nc2n3CCCC2)CC1	i	35µM*	x	i	x	x
O=C(Nc1nc2ccc(S(=O)(=O)N3CCCCC3)cc2s1)c1ccncc1	35µM*	9%	-4%	i	-12%	2
CC(C)c1ccc(C(=O)CSc2n[nH]c(-c3ccncc3)n2)cc1	i	35µM*	3%	i	15%	-1
COc1cc(/C=C/C(=O)c2c(O)ccc3c(C)cc(=O)oc23)ccc1O	i	u	x	i	5µM*	2
C=CCOC(=O)N[C@@H](c1cccc(OC)c1)[C@@H](C)/C=C/CC(=O)O	i	x	x	x	x	x
CN1c2ccccc2Oc2nnc(Cl)cc21	i	11µM*	-10%	i	16µM*	0
O=C1C=C(c2ccc(-c3ccccc3)cc2)C[C@@H](c2ccc3c(c2)OCO3)C1	i	12%	-1%	i	1%	-1
COc1ccc2cc3cc(C(=O)NCCN4CCc5ccccc5C4)oc3nc2c1	i	11µM*	-1%	i	25µM*	-1
COC(=O)[C@H](C)N(CCc1cn(Cc2ccccc2)nn1)S(=O)(=O)c1ccccc1Br	i	x	x	x	x	x
CCOc1ccc(C2=CC(=O)C[C@H](c3ccc(OC)cc3)C2)cc1	i	13µM*	-6%	i	12%	-6
CCCC1CCC2(CC1)CCC2OC(=S)NCc1ccc(Cl)cc1 (stereo not given)	i	x	x	x	x	x
O=C1C2C3C=CC(C3)C2C(=O)N1CNc1ccccc1 (stereo not given)	x	u	0%	i	-9%	1
CCOc1cccc(C(=O)N(Cc2ccc(C(C)C)cc2)C2CCS(=O)(=O)C2)c1 (stereo not given)	i	u	x	i	x	x
Cc1cc(-c2ccccc2)n2nc(C)c(C#N)c2n1	i	16µM*	-3%	i	-12%	-1
COc1ccccc1-c1cc(NC=O)c2ncc(-c3cccc(C(=O)N(C)C)c3)n2c1	i	17%	x	i	1%	1
C[C@@H](c1ccccc1)N1C[C@@H](COCc2ccccc2)Oc2cc(N3CCC[C@H]3C(N)=O)ccc2S1(=O)=O	22µM*	14%	x	i	-3%	-1
Cc1c(C(C)(C)O)[nH]c2cc(C(F)(F)F)ccc12	i	u	1%	u	7%	-1
CCCOc1ccc(CNC(=S)Nc2ccccc2)cc1Cl	i	u	1%	11µM*	-8%	0
CC(/C=N\NC(=O)CSc1nnc(-c2ccc(Br)cc2)n1-c1ccccc1)=C\c1ccco1	i	x	x	x	x	x
CCOC(=O)c1ccc(NC(=O)c2nc[nH]c2C(=O)NCC(=O)OC(C)(C)C)cc1	u	22µM*	3%	u	10%	1
O=S(=O)(NCCc1csc(-c2cccnc2)n1)c1ccc2c(c1)OCCO2	i	22%	-15%	i	-21%	-9
S=C(NCCSCc1ccc(Cl)cc1Cl)Nc1ccccc1	i	16µM*	1%	i	6%	1
O=C1Cc2ccccc2C1=C1C=c2ccccc2=C1	x	x	x	x	1%	x
CCOC(=O)c1[nH]c2c(c1Cc1ccccc1)C(=O)CC(c1ccccc1)C2 (stereo not given)	i	13µM*	x	i	x	x
